Measurements: PubChem BioAssay AID1745857 (National Center for Advancing Translational Sciences (NCATS), 2022)
Hit rate of the full screen: of about 120,000 compounds, about 370 (0.31%) were called active. Entries that show only a call come without a potency. Not shown: some 4% with an inconclusive outcome. The call rests on the fitted dose curve. For the sample, actives were picked, then their nearest neighbours and some compounds at random.

Assay: Primary qHTS Assay for Foot and Mouth Disease Virus Antivirals against NCGC Sytravon and CBC Compound Libraries: Renilla Luciferase Signal; further: nearly all actives have a fitted effect of over 55% in size
Details: FMDV replicon cells; series mostly up to 57.5 µM
Potency means the concentration at half of the fitted maximal effect.

Row | SMILES | Potency | activity change, negative = inhibition
1 | COc1ccc(CSc2nnc(C3CC3)n2C2CC2)cc1F | inactive | –
2 | CC(C)c1ccc2oc(=O)cc(CN3CCN(Cc4ccccc4)CC3)c2c1 | inactive | –
3 | Fc1cc(CSc2nncn2C2CC2)c2ncccc2c1 | inactive | –
4 | CCCCNC(=O)c1cccc(N)c1 | inactive | –
5 | O=C1CCSc2c1cccc2C(=O)NCc1ccccc1Cl | inactive | –
6 | Cc1ccc(NS(=O)(=O)c2c(C)[nH]c(C)c2C(=O)N2CCCCC2)c(C)c1 | inactive | –
7 | COc1ccc(/C=C/c2ccc3cccc(O)c3n2)cc1OC | inactive | –
8 | Cc1noc(C)c1S(=O)(=O)N(C)CC(=O)Nc1ccc(C(C)(C)C)cc1 | inactive | –
9 | c1ccc(N2CCN(c3nc(N4CCCCC4)nc4nccnc34)CC2)cc1 | inactive | –
10 | COc1ccc(Nc2nc(-c3ccc(NC(C)=O)cc3)cs2)cc1 | inactive | –
11 | O=C(NCc1ccc2c(c1)CCN2C(=O)c1ccccc1)Nc1cc(F)ccc1F | 8.91 µM (active) | –
12 | Cc1sc2nc(CN3CCOCC3)nc(N(C)CC(=O)Nc3ccc(F)cc3)c2c1C | inactive | –
13 | CNC/C=C/COc1ccc(C)c(C)c1 | inactive | –
14 | Cc1ccc(CCC(=O)Nc2ccc(C)c(C)c2)s1 | inactive | –
15 | CC(/C=N/NC(=O)c1ccc(C)cc1)=C\c1ccccc1 | inactive | –
16 | COc1ccc(C)cc1NC(=O)c1ccc2c(c1)NC(=O)CS2 | inactive | –
17 | COc1ccc(/C=C/c2nc3ccccc3o2)cc1OCC(C)C | inactive | –
18 | Cc1cccc(NC(=O)c2cccc3ncccc23)c1 | inactive | –
19 | Cc1cc(C(C)(C)C)cc(C)c1CCNC(=O)c1ccc(NC(=O)CC#N)cc1 | – | -11.7% [at 1.06 µM] (inactive)
20 | O=C(NC1CCCCC1)c1ccc2c(c1)N(Cc1ccc(Cl)cc1)C(=O)c1ccccc1S2=O (stereo not drawn) | inactive | –
21 | O=C(NCCOc1ccccc1F)c1n[nH]c(=O)c2ccccc12 | inactive | –
22 | Cc1ccc(S(C)(=O)=O)cc1NCc1ccccc1F | inactive | –

Row | SMILES | Potency | activity change, negative = inhibition
23 | Cc1cccc2nc(-c3ccc(N4CCOCC4)cc3)c(Nc3ccc4c(c3)OCCO4)n12 | inactive | –
24 | CCOc1ccc(NC(=O)CCc2ncc(-c3ccccc3F)o2)cc1 | inactive | –
25 | CCc1ccc(/C=C(\C#N)C(=O)NC2CC2)s1 | inactive | –
26 | COc1ccc(S(=O)(=O)N2CCC(C(=O)NCc3cccnc3)CC2)cc1 | inactive | –
27 | CC(=O)Nc1ccc2oc(-c3cncc(Br)c3)nc2c1 | inactive | –
28 | O=C(CNS(=O)(=O)c1cccs1)N1CCN(c2ccccc2Cl)CC1 | inactive | –
29 | Cc1ccc(NCc2cc3ccc(C)cc3[nH]c2=O)c(C)c1 | inactive | –
30 | CCCn1nc(C(=O)Nc2ncc(Cc3ccc(F)cc3)s2)ccc1=O | 25.1 µM (active) | –
31 | Nc1nccnc1C(=O)NCc1ccnc(Oc2ccccc2)c1 | 31.6 µM (active) | –
32 | CCc1nnsc1C(=O)NC(C)c1cccc(OC(C)C)c1 (stereo not drawn) | inactive | –
33 | O=C(CSc1ccc2c(c1)OCCCO2)NC(c1ccccc1)c1cccs1 (stereo not drawn) | inactive | –
34 | COC(=O)COc1ccc2c(C)c(CC(=O)OC)c(=O)oc2c1C | inactive | –
35 | COc1cc(CNC(=O)Cc2ccc(OC)c(OC)c2)ccn1 | inactive | –
36 | Cc1ccccc1Nc1nc(-c2ccc([N+](=O)[O-])cc2)nc2ccccc12 | inactive | –
37 | COc1cccc(CNC(=O)C2CCC(CNS(=O)(=O)c3cccs3)CC2)c1 (stereo not drawn) | inactive | –
38 | Fc1ccc(Oc2ccc(CNc3ncccn3)cn2)cc1 | inactive | –
39 | COc1ccc(NC(=O)c2cccc(-n3cccc3)c2)c(OC)c1 | inactive | –
40 | CC(CC(=O)Nc1ccc(O)cc1)(C(=O)O)c1ccccc1 (stereo not drawn) | inactive | –
41 | O=C(Nc1ccccc1)C1=C(Nc2ccc(F)cc2F)c2ccccc2S1(=O)=O | inactive | –
42 | CC1CCc2sc(N)c(C#N)c2C1 (stereo not drawn) | inactive | –
43 | Fc1cccc(-c2nc(COc3ccc4ccc(C(F)(F)F)nc4c3)co2)c1 | inactive | –
44 | O=C(Cc1ccc(F)cc1)Nc1c(NC2CCCCC2)c2ccccc2oc1=O | inactive | –

Row | SMILES | Potency | activity change, negative = inhibition
45 | COCCCn1c(C)cc(C(=O)CSc2ncnc3ccccc23)c1C | 1.41 µM (active) | –
46 | Cc1ccccc1NS(=O)(=O)c1ccc(C(=O)N(C)CC(=O)Nc2cccc3ccccc23)cc1 | inactive | –
47 | Cc1ccc(C)c(NC(NC(=O)c2cccc(Cl)c2)C(Cl)(Cl)Cl)c1 (stereo not drawn) | inactive | –
48 | CCN(C(=O)Cn1c(CN2CCOCC2)nc2ccccc21)c1ccccc1 | inactive | –
49 | CN(C)S(=O)(=O)c1cccc(C(=O)Nc2cccc(Oc3ccccc3)c2)c1 | inactive | –
50 | CCOc1cccc2c(C)nc(Nc3nc(CSc4ccc(C)cc4)cc(=O)[nH]3)nc12 | inactive | –
51 | CCN1C(=O)c2ccccc2S(=O)c2ccc(C(=O)NCc3ccc(F)cc3)cc21 (stereo not drawn) | inactive | –
52 | Cc1cccc(OCCn2cc(S(=O)(=O)N3CCCC3)ccc2=O)c1 | inactive | –
53 | CCOC(=O)c1ccccc1NC(=O)COC(=O)c1ccc2c(c1)NC(=O)C(C)S2 (stereo not drawn) | inactive | –
54 | CC1CCN(S(=O)(=O)c2ccc3oc(=O)ccc3c2)CC1 | inactive | –
55 | Cc1cc(C)cc(Nc2nc(NCc3ccco3)nc3c2cnn3-c2ccccc2)c1 | inactive | –
56 | CCCOc1ccc(NC(=O)COc2cccc(C)c2C)c2cccnc12 | inactive | –
57 | CCCC(=O)Nc1nc2ccc(CCC(=O)NCc3cc(Br)ccc3OC)cc2s1 | inactive | –
58 | Cc1cc2nc(/N=C(\N)NC(=O)Cc3ccccc3)nc(C)c2cc1C | inactive | –
59 | COc1cc(CNC(=O)C(C)Oc2ccccc2)ccn1 (stereo not drawn) | inactive | –
60 | C#CCN([C@H](C(=O)OC)C(C)CC)S(=O)(=O)c1ccccc1Br (stereo partly drawn) | inactive | –
61 | O=C(Cc1c[nH]c2ccccc12)N1CCN(C(=O)c2ccccc2)CC1 | inactive | –
62 | O=C(OCc1cccnc1)c1nn(Cc2ccccc2)c(=O)c2ccccc12 | inactive | –
63 | CCCCn1c(=O)[nH]c(=O)c2c1nc(CSc1n[nH]c(C)n1)n2CC | inactive | –
64 | Cc1nc2cc(NC(C(=O)Nc3ccc(F)cc3)c3ccccc3)ccc2o1 (stereo not drawn) | inactive | –
65 | COc1ccc(CNC(=O)NCc2noc3ccc(C)cc23)cc1 | inactive | –
66 | CCOc1ccc(CCNC(=O)C(C)n2nc(C)n3c(cc4sccc43)c2=O)cc1OCC (stereo not drawn) | inactive | –

Row | SMILES | Potency | activity change, negative = inhibition
67 | CCOc1ccccc1NC(=O)N1CCC2(CC1)c1cccn1-c1ccc(C)cc1N2CC | inactive | –
68 | COC(=O)CNC(=O)c1cc2occc2n1Cc1ccccc1 | inactive | –
69 | Cc1c(C)[n+](=O)c2cc(F)c(F)cc2n1[O-] | inactive | –
70 | CCC(C)NC(=O)COc1ccc2c(C)cc(=O)oc2c1 (stereo not drawn) | inactive | –
71 | CCCCS(=O)C1CCCCC1OC(=O)c1ccccc1 (stereo not drawn) | inactive | –
72 | CC(=O)Nc1ccc(NC(=O)COC(=O)c2oc3ccccc3c2C)cc1 | inactive | –
73 | Cc1nn(Cc2ccc(F)cc2)c(C)c1NC(=O)c1noc2c1CCc1ccccc1-2 | inactive | –
74 | COc1ccccc1NC(=O)C(=O)NCC(c1cccnc1)N1CCN(c2ccccc2F)CC1 (stereo not drawn) | inactive | –
75 | Cc1cc2oc(=O)cc(CN3CCN(c4ccccc4)CC3)c2cc1O | inactive | –
76 | Brc1ccc(/C=N/Nc2nc3ccccc3c3ccccc23)cc1 | inactive | –
77 | N#Cc1cn(C2CC2)c(=O)n(Cc2coc(-c3cccc(Cl)c3)n2)c1=O | inactive | –
78 | COC1CC(OC2CCC3(C=O)[C@H]4CCC5(C)C(C6=CC(=O)OC6)CCC5(O)[C@@H]4CCC3(O)C2)OC(C)C1O (stereo partly drawn) | 0.398 µM (active) | –
79 | COc1ccc(C2CC(=O)Nc3c2c(=O)nc2c(C)cccn32)cc1OC (stereo not drawn) | inactive | –
80 | CN1CC[C@H](c2c(O)cc(O)c3c(=O)cc(-c4ccccc4Cl)oc23)[C@H](O)C1 | 1 µM (active) | –
81 | COc1ccc(-c2c(C)c3ccc(OS(C)(=O)=O)cc3oc2=O)cc1 | 15.8 µM (active) | –
82 | O=C(NC(Cc1cccc(F)c1)c1cccc(F)c1)C1CCOCC1 (stereo not drawn) | inactive | –
83 | O=C(COc1ccccc1)NCc1ccc2c(c1)CCN2C(=O)c1ccc(F)cc1 | inactive | –
84 | Cc1ccc2c(Cn3nnc(-c4ccc(F)cc4)n3)cc(=O)oc2c1 | inactive | –
85 | Cc1ccccc1Cn1nc(C)c(NC(=O)c2cc(-c3ccc(F)cc3)on2)c1C | inactive | –
86 | Cn1c(=O)c2c(ncn2CC(=O)NCCc2cccc(F)c2)n(C)c1=O | inactive | –
87 | O=C(NCc1ccc2c(c1)CCN2C(=O)c1ccccc1)c1ccccc1 | inactive | –
88 | CC1CC1C(=O)Nc1ccc2c(c1)CCC2 (stereo not drawn) | inactive | –

Row | SMILES | Potency | activity change, negative = inhibition
89 | COC(=O)C(N)Cc1ccc2ccccc2c1 (stereo not drawn) | – | -8.69% [at 1.06 µM] (inactive)
90 | O=C(O)c1ccc(CNCc2ccco2)cc1 | inactive | –
91 | CC(C)OCc1ccccc1CNC(=O)c1nccnc1N | inactive | –
92 | CCC(Sc1nc2ncccc2[nH]1)C(=O)Nc1ccc(C)c(Cl)c1 (stereo not drawn) | inactive | –
93 | Cc1ccc(-c2noc(Cn3cnc(C#N)n3)n2)cc1F | inactive | –
94 | O=C1c2ccccc2NC(c2cnc3ccccc3n2)N1c1ccc(F)cc1 (stereo not drawn) | inactive | –
95 | O=C(NCCc1ccc(F)cc1)c1[nH]c2ccccc2c1Cl | inactive | –
96 | CCC(C)NC(=O)CSc1ncc(-c2cccc(Br)c2)o1 (stereo not drawn) | inactive | –
97 | COc1ccc(OC)c(CNC(=O)c2scnc2C)c1 | inactive | –
98 | CCC(C)NCCC(c1ccccc1)c1ccc(C)c(C)c1O (stereo not drawn) | inactive | –
99 | O=C(CCC(=O)c1ccc(Cl)cc1)OCc1ccc(Cl)cc1Cl | inactive | –
100 | C[C@@H](C(=O)N1CCN(c2ccccc2)CC1)n1cnc2ccccc2c1=O | inactive | –
101 | CCCCn1c(=O)[nH]c(=O)c2c1nc(CSc1nnc(-c3ccco3)n1C)n2CC | inactive | –
102 | O=C(CC(=O)c1ccc(F)cc1)c1ccc(F)cc1 | inactive | –
103 | Nc1nccnc1C(=O)NCCc1ccc(F)cc1 | inactive | –
104 | CCNc1c(NS(=O)(=O)c2ccc3c(c2)oc(=O)n3C)c(=O)oc2ccccc12 | inactive | –
105 | COc1ccc(NC(C)=O)cc1NC(=O)/C=C/c1nc2ccccc2o1 | inactive | –
106 | O=C(Cc1cnc(-c2ccccc2F)s1)Nc1nccs1 | inactive | –
107 | Cc1ccnc(NC(=O)CCc2ncc(-c3ccc(F)cc3F)o2)c1 | inactive | –
108 | COc1ccc(-c2c(C)oc3cc(OC)ccc3c2=O)cc1 | inactive | –
